From PubChem BioAssay (NCATS)
Inconclusive results are not listed. A call without a number means that no potency is given here. A number with no mark means an inactive call. Calls of active or inactive are those of the source. The call rests on the fitted dose curve; in most records, active means well fitted inhibition curve with a large enough effect; inconclusive means small, poorly fitted or top-dose-only effect; inactive means flat fitted curve, though single readings scatter.
Potency means the concentration at half of the fitted maximal effect.

These compounds were tested on PC26 (assay: qHTS profiling for inhibitors of Plasmodium falciparum proliferation (AID 504749; further: nearly all actives have a fitted effect of over 60% in size)). Details: P. falciparum in erythrocytes, SYBR Green DNA, 72 h; series mostly up to 28.7 µM.
Procedure, shortened: (§1)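 Readout was DNA-dye fluorescence from lysed cultures, ex 485/em 535 nm. Parasitized red cells had grown 72 h with compound; data scaled between 0.29 uM artemisinin and DMSO wells and corrected using vehicle-only plates.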
`CCCCC/C=C\C/C=C\C/C=C\C/C=C\CCCC(=O)NCC(=O)O` was tested, and the activity, negative = inhibition was 8.23% [at 2.67 µM]. In the case of `CCC(C)(C)c1ccc(O)cc1`, the Potency is reported as “inactive”. With `C[C@]12CC[C@@H]3c4ccc(OC(=O)N(CCCl)CCCl)cc4CC[C@H]3[C@@H]1CC[C@@H]2O` the Potency was “inactive”. In the case of `CCCC(C)(COC(N)=O)COC(N)=O`, the Potency is reported as “inactive”. With `Cc1nnc2n1-c1ccc(Cl)cc1C(c1ccccc1)=NC2` the Potency was “inactive”. In the case of `CCC1(CC)C(=O)C=CNC1=O`, the Potency is reported as “inactive”. For `C[C@](O)(CS(=O)(=O)c1ccc(F)cc1)C(=O)Nc1ccc(C#N)c(C(F)(F)F)c1`, the Potency was “inactive”. For `CN1C(=O)C(O)N=C(c2ccccc2)c2cc(Cl)ccc21` (stereo unspecified), the Potency was “inactive”. For `Clc1ccc2c(c1)C(c1ccccc1)=NCc1nncn1-2`, the Potency was “inactive”. For `O=c1oc2ccccc2c(O)c1Cc1c(O)c2ccccc2oc1=O`, the Potency was “inactive”. `COP(=S)(OC)SCN1C(=O)c2ccccc2C1=O` was tested, and the Potency was “inactive”. For `O=C1CN=C(c2ccccc2)c2cc([N+](=O)[O-])ccc2N1`, the Potency was “inactive”. For `COC(=O)C(c1ccccc1)C1CCCCN1` (stereo unspecified), the Potency was “inactive”. In the case of `CC(C)=CC1C(C(=O)OCN2C(=O)C3=C(CCCC3)C2=O)C1(C)C` (stereo unspecified), the Potency is reported as “inactive”. With `O=C1Nc2ccc(Cl)cc2C(c2ccccc2)=NC1O` (stereo unspecified) the Potency was “inactive”. `O=C1Nc2ccc(Cl)cc2C(c2ccccc2Cl)=NC1O` (stereo unspecified) was tested, and the Potency was “inactive”. In the case of `CN1C[C@H](C(=O)N[C@]2(C)O[C@@]3(O)[C@@H]4CCCN4C(=O)[C@H](Cc4ccccc4)N3C2=O)C=C2c3cccc4[nH]cc(c34)C[C@H]21`, the Potency is reported as 1690 nM (active). With `O=C(Nc1ccc(Br)cc1)c1cc(Br)cc(Br)c1O` the Potency was “inactive”. `CCCCCCC(=O)CCCCCC/C=C/C[C@@H](O)[C@H](O)[C@@](N)(CO)C(=O)O` was tested, and the Potency was “inactive”. For `CN1C(=O)CC(=O)N(c2ccccc2)c2cc(Cl)ccc21`, the Potency was “inactive”. `CCOP(=S)(OCC)Oc1ccc2c(C)c(Cl)c(=O)oc2c1` was tested, and the Potency was “inactive”.

These compounds were tested on PC49 in the same assay as above. Details: P. falciparum in erythrocytes, SYBR Green DNA, 72 h; series mostly up to 28.7 µM.
Procedure, shortened: as §1
In the case of `COc1ccc2c(c1)C13CCCC[C@@H]1C(C2)N(C)CC3` (stereo partly specified), the Potency is reported as 3550 nM (active). With `CCC(C)(C)c1ccc(O)cc1` the Potency was “inactive”. For `C[C@]12CC[C@@H]3c4ccc(OC(=O)N(CCCl)CCCl)cc4CC[C@H]3[C@@H]1CC[C@@H]2O`, the Potency was “inactive”. `CCCC(C)(COC(N)=O)COC(N)=O` was tested, and the Potency was “inactive”. With `Cc1nnc2n1-c1ccc(Cl)cc1C(c1ccccc1)=NC2` the Potency was “inactive”. With `CCC1(CC)C(=O)C=CNC1=O` the Potency was “inactive”. With `C[C@](O)(CS(=O)(=O)c1ccc(F)cc1)C(=O)Nc1ccc(C#N)c(C(F)(F)F)c1` the Potency was “inactive”. For `COC1CC(=C(c2cccs2)c2cccs2)C[N+](C)(C)C1` (stereo unspecified), the Potency was “inactive”. With `CC(C)(C)NCC(O)c1cc(Cl)c(N)c(C(F)(F)F)c1` (stereo unspecified) the Potency was 11200 nM (active). In the case of `CN1C(=O)C(O)N=C(c2ccccc2)c2cc(Cl)ccc21` (stereo unspecified), the Potency is reported as “inactive”. For `Clc1ccc2c(c1)C(c1ccccc1)=NCc1nncn1-2`, the Potency was “inactive”. In the case of `O=c1oc2ccccc2c(O)c1Cc1c(O)c2ccccc2oc1=O`, the Potency is reported as “inactive”. With `COP(=S)(OC)SCN1C(=O)c2ccccc2C1=O` the Potency was “inactive”. `O=C1CN=C(c2ccccc2)c2cc([N+](=O)[O-])ccc2N1` was tested, and the Potency was “inactive”. `O=C1c2ccccc2C(=O)c2ccccc21` was tested, and the Potency was “inactive”. With `CC(C)=CC1C(C(=O)OCN2C(=O)C3=C(CCCC3)C2=O)C1(C)C` (stereo unspecified) the Potency was “inactive”. With `O=C1Nc2ccc(Cl)cc2C(c2ccccc2)=NC1O` (stereo unspecified) the Potency was “inactive”. In the case of `O=C1Nc2ccc(Cl)cc2C(c2ccccc2Cl)=NC1O` (stereo unspecified), the Potency is reported as “inactive”. For `CN1C[C@H](C(=O)N[C@]2(C)O[C@@]3(O)[C@@H]4CCCN4C(=O)[C@H](Cc4ccccc4)N3C2=O)C=C2c3cccc4[nH]cc(c34)C[C@H]21`, the Potency was 1580 nM (active). `O=C(Nc1ccc(Br)cc1)c1cc(Br)cc(Br)c1O` was tested, and the Potency was “inactive”. In the case of `COP(=S)(OC)Oc1ccc(SC)c(C)c1`, the Potency is reported as “inactive”. `CCCCCCC(=O)CCCCCC/C=C/C[C@@H](O)[C@H](O)[C@@](N)(CO)C(=O)O` was tested, and the Potency was “inactive”. With `CN1C(=O)CC(=O)N(c2ccccc2)c2cc(Cl)ccc21` the Potency was “inactive”. For `CC(C)c1cccc(C(C)C)c1O`, the Potency was “inactive”. With `CCOP(=S)(OCC)Oc1ccc2c(C)c(Cl)c(=O)oc2c1` the Potency was “inactive”.
